Measurements taken from PubChem BioAssay AID1851 (National Center for Advancing Translational Sciences (NCATS), 2009).
Where “and” joins values, the source holds several entries; their conditions need not be identical. Identical values can stand only once. Among all 16,000 compounds or so, about 2,600 (16%) were called active. Roughly 20% stayed inconclusive and do not appear here. The call rests on the fitted dose curve; in most records, active means well fitted curve in the direction sought with a large enough effect; inconclusive means small, poorly fitted or top-dose-only effect, or effect the other way; inactive means no such curve, though single readings can be large or run the other way. The list is a sample of the results. Where a structure was tested more than once in an assay, its records may differ in their call.

molecular target: Cytochrome P450 2D6 (Homo sapiens) (UniProt P10635); experiment: Cytochrome panel assay with activity outcomes; details: recombinant CYP, pro-luciferin dealkylation, luminescence, p450-cyp2d6; series mostly up to 57.1 µM; activity, negative = inhibition: at the top concentration
Sequence (P10635 whole entry, looked up): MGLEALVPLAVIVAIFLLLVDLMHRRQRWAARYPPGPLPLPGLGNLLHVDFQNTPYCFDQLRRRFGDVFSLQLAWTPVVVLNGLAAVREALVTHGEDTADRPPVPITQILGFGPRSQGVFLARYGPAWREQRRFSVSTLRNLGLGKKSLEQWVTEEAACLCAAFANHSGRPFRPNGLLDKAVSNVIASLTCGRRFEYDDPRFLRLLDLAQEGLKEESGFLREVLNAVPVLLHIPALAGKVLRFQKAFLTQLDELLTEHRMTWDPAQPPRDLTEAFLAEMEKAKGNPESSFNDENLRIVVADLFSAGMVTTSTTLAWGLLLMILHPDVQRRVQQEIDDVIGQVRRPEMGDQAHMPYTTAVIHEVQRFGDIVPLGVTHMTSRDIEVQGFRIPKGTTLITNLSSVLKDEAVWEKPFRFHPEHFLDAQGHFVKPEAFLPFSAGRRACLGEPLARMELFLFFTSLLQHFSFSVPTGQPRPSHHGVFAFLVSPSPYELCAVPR
On the % scale 0 is the no-effect control and ±100 the full control effect.

activity, negative = inhibition, inactive:
CCOC(=O)c1cc(CC)sc1NC(=O)c1cc(OCC)c(OCC)c(OCC)c1 -1.3%, Cc1cccc(CNc2ncncc2-c2ccc(C(=O)N(C)C)cc2)c1 -9.23%, CCCC(=O)N1c2ccccc2C(N(C(C)=O)c2ccccc2)CC1C (stereo not drawn) -4.05%, CN(C)CCN1C(=O)C(O)=C(C(=O)c2cc3ccccc3o2)C1c1ccccn1 (stereo not drawn) 7.71%, Nc1nc2c(nc(Br)n2[C@@H]2O[C@H]3COP(=O)(O)O[C@@H]3[C@H]2O)c(=O)[nH]1 -1.47%, CSc1ccc2nnc(-c3cccc(F)c3)n2n1 -6.36%, O=c1c(-c2cc(F)cc(F)c2)nc2cncnc2n1Cc1ccccc1Cl -8.97%, Cc1cccc[n+]1CC(=O)Nc1ccc([N+](=O)[O-])cc1Cl -9.2%, COc1ccccc1-c1cc(Nc2ccn[nH]2)ncn1 -4.03%, COc1ccc2c(c1)-c1c(sn(-c3ccc(OC)c(OC)c3)c1=S)C(C)(C)N2 21.3%, N#Cc1ccc(C2=NC(C(F)(F)F)(C(F)(F)F)c3c(n(Cc4ccco4)c(=O)[nH]c3=O)N2)cc1 0.737%, Cc1ccc(Sc2c([N+](=O)[O-])ncn2C)cc1 9.72%, Cc1ccc(C(=O)/C=C2\NCC(C)NC2=O)cc1 (stereo not drawn) -5.26%, Cc1cc(C)c(C#N)c(Oc2ccccc2)n1 -8.33%, O=C(NC(=S)Nc1nc(-c2ccc(Br)cc2)cs1)c1cccnc1 3.04%, Cc1cc(C)c(S(=O)(=O)Nc2cccc(C(F)(F)F)c2)c(C)c1 -1.42%, CCCC[C@@H]1C[C@H]1C(NC(=O)c1cccs1)c1ccc(C(F)(F)F)cc1 (stereo partly drawn) 3.39%, COc1cc(Br)cc2cc(C(=O)NCC3CCCO3)c(=O)oc12 (stereo not drawn) -18.9%, COc1cccc([C@@H]2Oc3ccc(OC)cc3/C(=N/OC[C@@H](C)[C@H](OCc3ccccc3)C(C)C)[C@@H]2O)c1 0.0498% [at 11.4 µM], Cc1ccc(CS(=O)(=O)CCC(=O)NCc2ccccn2)cc1 2.91%, O=C(Cc1ccccc1)Nc1nc(=O)c2ccccc2s1 -7.22%, NC(=O)c1ccc([N+](=O)[O-])cc1SCc1ccccc1 -17.9%, N#CCCn1c(=O)cnc2cnc(OCc3ccccc3)nc21 -3.27%, COC(=O)c1nn(C23CC4CC(CC(C4)C2)C3)c2c1C(=O)N(c1ccc(F)cc1)C2=O 1.92%, C[C@](N)(C(=O)O)c1ccc(-c2nn[nH]n2)cc1 -0.522%, Cc1cccc(N2CCN(c3ccc(NC(=O)/C=C(/C(=O)O)c4ccccc4)cc3)CC2)c1 4.26%, CN(C)S(=O)(=O)Nc1ccccn1 -5.07% [at 11.4 µM], CC1CC(C)CN(CCCNC(=O)C2CCCN(c3nnc(N4CCCC4=O)s3)C2)C1 (stereo not drawn) -18.7%, CC(NC(=O)CN1CCCC1)C12CC3CC(CC(C3)C1)C2 (stereo not drawn) -17.4%, N=C(N)SCc1cccc(-c2nc3ccccc3c(=O)o2)c1 6.52% [at 11.4 µM], CCOC(=O)c1cnc2cc(-c3ccc(C)cc3)nn2c1-c1ccccc1 2.65%, COc1ccc(Nc2ncc(C(=O)N3CCN(Cc4ccccc4)CC3)c3ccccc23)cc1 -6.13%, CC1CCC(C(=O)NC(C(=O)N2CCC(N3CCCCC3)CC2)C(C)C)CC1 (stereo not drawn) -5.87%, Cc1[nH]c(N)nc(=S)c1CCC(=O)O 5.35% [at 11.4 µM], O=C(NNc1cccc(Cl)n1)Nc1ccccc1Cl -31.9%, O=[N+]([O-])c1cc(/C=N/N2CCN(C3c4ccccc4-c4ccccc43)CC2)ccc1Cl -0.998%, Cc1ccc(-c2cc(C(F)F)n3ncc(C(=O)Nc4c(C)nn(Cc5c(Cl)cccc5Cl)c4C)c3n2)cc1 -10.1%, CS(=O)(=O)Nc1ccc(C(=O)N2CCN(c3ccccc3)CC2)cc1 -5.62%, CN(C(=O)CC(NC(=O)c1ccccc1)(c1ccccc1)c1ccccc1)c1ccccc1 -9.41%, Cc1ccc(C(=O)N/C(=C\c2ccc([N+](=O)[O-])cc2)C(=O)NCCc2ccccc2)cc1 -2.99%, Cc1ccc(-c2csc(N3CCC(NS(=O)(=O)c4ccc5c(c4)OCCO5)CC3)n2)cc1 3.86%, COc1ccc(-c2cc(C(=O)Nc3cc(OC)c(OC)c(OC)c3)no2)cc1OC -1.21%, Cc1nc2ncnn2c(C)c1CCC(=O)NCCC1=CCCCC1 -20.4%, O=c1ccc(Oc2nc(N3CCOCC3)nc(N3CCOCC3)n2)n[nH]1 14.7%, COC(=O)c1nn(-c2cccc(C(F)(F)F)c2)c(=O)cc1Sc1ccccn1 7.99%, CSc1nc(N)c2ncn([C@H]3O[C@H](COP(=O)(O)OP(=O)(O)O)[C@@H](O)[C@@H]3O)c2n1 1.14%, CCOc1c2ccc(C(=O)NCc3ccccc3OC)cc2nn1CC -13.2%, Cc1nn(CC(=O)NCCN2CCOCC2)c(C)c1[N+](=O)[O-] 0.91%, CC1CCCC(NC(=O)C2CCN(S(=O)(=O)N3CCC4(CC3)OCCO4)CC2)C1C (stereo not drawn) -11.3%, COc1ccccc1NC(=O)c1cnc2n(c1=O)CCS2 -6.14%, CC(C)(C)C(=O)N(CCN(C(=O)C(C)(C)C)c1ccccc1)c1ccccc1 11.6%, COc1ccc(O[C@H]2C=C[C@@H](c3ccccc3)O[C@H]2CO/N=C\C[C@@H]2C=C[C@H](OC(C)=O)[C@H](COC(C)=O)O2)cc1 -5.75% [at 11.4 µM], CN1CCCC[C@@H]1CCN1c2ccccc2Sc2ccc(S(C)=O)cc21 (stereo partly drawn) 0.0782% [at 11.4 µM], COc1ccc(C2(CNC(=O)/C=C/c3ccco3)CCCC2)cc1OC -19.2%, CCn1nc2cc(C(=O)NCC34CC5CC(CC(C5)C3)C4)ccc2c1OC 10.9%, CS(=O)(=O)N1CCC2(CC1)CN(c1cccc(-c3ccccc3)c1)C2 -0.816%, COc1ccc(NC(=O)CSc2nnc(C3CC3)n2N)cc1 -7.25%, COc1ccc(NC(=O)N2CCCC3(CCN(C(=O)c4cnccn4)CC3)C2)cc1 4.29%, CN1CC[C@@]2(CCCN(C(=O)c3cc(C(F)(F)F)cc(C(F)(F)F)c3)C2)C1 -4.22%, O=[n+]1c2c(n([O-])c3cc(F)c(F)cc31)CCCC2 3.89%, O=C(CSCc1ccccc1Cl)NN1C(=O)c2ccccc2C1=O -17.7%, COc1ccc(C(=O)N2CCC3(CC2)CN(C(=O)NC(C)C)C3)cc1 -1.29%, COc1cc2c(cc1OC)CN(C(=S)Nc1ccccc1)CC2 6.67%, COC(=O)CSc1nc(C)cc(C(F)(F)F)c1C#N 15.4%, COc1ccc(NC(=O)CN2c3cccc4cccc(c34)S2(=O)=O)cc1 -10.1%, Cn1cc(C(=O)N/N=C/C(Br)=C\c2ccccc2)ccc1=O -26.6%, Cc1nnc(NC(=O)CSc2ncnc3c2cnn3-c2ccccc2C)s1 9.93%, CCOc1ccc(CSC(CC(=O)O)C(=O)O)cc1 (stereo not drawn) 12.9%, CCOC(=O)N/N=C(/C)c1ccc([N+](=O)[O-])o1 8.4%, CCCc1nnc(NC(=O)CN2C(=O)C3C4C=CC(C4)C3C2=O)s1 (stereo not drawn) 13.7%, O=C1[C@H]2[C@H]3[C@H](O)[C@H](O)C/C(=N/OC[C@@H](O)COCc4ccco4)[C@@H]3CC[C@@H]2C(=O)N1C1CCCCC1 7.51% [at 11.4 µM], Clc1ccc2c(c1)C1=C(C(c3ccncc3)O2)C(c2ccc(Br)cc2)n2ncnc2N1 (stereo not drawn) -28.8%, CN(C)CCNCCN 8.7% [at 11.4 µM], CC1CCN(C(=S)c2ccc(O)cc2)CC1 -3.59%, O=C(COc1ccccc1Cl)Nc1cc(Cl)ccc1Oc1ccccc1 -7.9%, CN1CCN(c2ccnc(-c3ccc(N(C)C)cc3)n2)CC1 -12.6%, O=C(CCl)Nc1ccc(Oc2cnc3ccccc3n2)cc1 -6.66%, O=C1Nc2ccccc2Nc2ncccc21 15.5%, CCCCCCCCCCCCCCCC(=O)C(F)(F)F -3.23%, CCOc1cccc(C2C(C(=O)c3ccc(C)o3)=C(O)C(=O)N2Cc2ccncc2)c1 (stereo not drawn) -2.19%, O=C(O)CN(CCN(CC(=O)O)CC(=O)O)CC(=O)O.[Cu] 2.44% [at 11.4 µM], CCOC(=O)CSc1nnc(CSc2nc3sc4c(c3c(=O)[nH]2)CCCC4)n1-c1ccccc1 -29.7%, Cc1ccc(C2(C)NC(=O)N(CC(=O)Nc3cc(C)on3)C2=O)cc1 (stereo not drawn) -8.31%, O=C(O)[C@@H]1[C@@H](C(=O)NCc2cccnc2)[C@@H]2C=C[C@@H]1O2 20.9% [at 11.4 µM], COC(=O)[C@@]1(Cc2ccc(F)cc2)[C@H]2c3cc(C(=O)N4CCCC4)n(Cc4ccccn4)c3C[C@H]2CN1C(=O)c1ccccc1 -14%, CCOc1cccc(/C(O)=C2/C(=O)C(=O)N(Cc3ccco3)C2c2ccncc2)c1 (stereo not drawn) -8.05%

AC50, inactive:
CCOC(=O)C1=C(N)Oc2ccc(Br)cc2[C@@H]1[C@@H](C#N)C(=O)OCC

AC50, active:
COc1ccc2nc(N3CCCC(C(=O)NCCCN4CCN(C)CC4)C3)sc2c1 (stereo not drawn) 11.2 µM, Cc1ccccc1-c1cncnc1N1CCN(C)CC1 12.6 µM, COc1c(O)ccc2c1CN1CCc3cc4c(cc3[C@@H]1C2)OCO4 0.158 µM, COC(=O)[C@@]1(Cc2ccc(F)cc2)[C@H]2c3cc(C(=O)N4CCCC4)n(CCc4ccc(O)c(O)c4)c3C[C@H]2CN1C(=O)c1ccccc1 12.6 µM, COc1ccccc1CN1CCC2(CC1)CCN(C(C)=O)CC2 5.01 µM, CN(C)CC/C=C1\c2ccccc2COc2ccccc21 15.8 µM and 3.16 µM and 3.98 µM, Cc1cc(C(=O)N[C@H](c2ccccc2)[C@@]2(C)C[C@@H]2[C@@H](C)C(=O)Nc2ccc3ccccc3c2)n(C)n1 0.0398 µM, CCCN1CCC(=NNC(=O)c2ccc(Br)o2)CC1 7.08 µM, N#Cc1ccc(CN2CCC3(CC2)CCN(C(=O)c2ccncc2)CC3)cc1 6.31 µM, COc1ccc(CCNC(=O)COc2ccc(S(=O)(=O)NC3CCCCC3)cc2Cl)cc1 15.8 µM, Cn1ncc2c(NCCc3ccccc3)nc(Cl)nc21 0.126 µM, CC(C)c1nc2ccccn2c1NC1CCCCC1 3.16 µM, CN1CCN(C2=Cc3ccccc3Oc3ccc(Cl)cc32)CC1 0.0398 µM, CN1CCCC[C@@H]1CCN1c2ccccc2Sc2ccc(S(C)=O)cc21 (stereo partly drawn) 0.1 µM, COc1ccccc1-c1nccc(NCc2cccc(C)c2)n1 1.58 µM, Cc1ccc(C)c(NC(=S)N(CCc2nc3cc(C)c(C)cc3[nH]2)Cc2cccnc2)c1 1 µM, NS(=O)(=O)c1ccc(NCc2ccccc2OCc2ccccc2F)cc1 15.8 µM, Cc1noc(C)c1C(=O)N1CCC[C@@]2(CCN(Cc3ccccc3)C2)C1 7.94 µM, Cc1ccc2nc(N/N=C/c3ccccc3C#N)nc(-c3ccccc3)c2c1 1.26 µM, CCOc1ccc(NC2=NCC(=O)N2Cc2cccs2)cc1 7.08 µM, CC1CCC2(CC1)N=C(N)Nc1nc3ccccc3n12 (stereo not drawn) 2.82 µM
